Test [1] is described as follows: qHTS assay to identify small molecule agonists of the hypoxia (HIF-1) signaling pathway - cell viability counter screen (AID 1224844; calls by dose curve; further: nearly all actives have a fitted effect of over 50% in size; further: potency means the concentration at half of the fitted maximal effect). An outline of the steps: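 Tox21 10K compounds were added to HRE-bla ME-180 cells (0.5% dialyzed FBS) and incubated 17 hrs at 37C; ATP-based CellTiter-Glo luminescence then reported cell viability in the same wells.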
(In general: qHTS replaces the single test concentration by a dilution series.)

The nature of test [2]: qHTS assay to identify small molecule agonists of H2AX (AID 1224845; active means well fitted activation curve with a large enough effect in the signal ratio in the repeat runs, not every such curve was filed as active; the % refers to the signal ratio). The gist of the method: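 Wild-type CHO-K1 cells plated overnight, then exposed 3 hr at 37C to compounds at 15 concentrations (0.76% DMSO). Lysed, then HTRF anti-pH2AX(S139)-cryptate/anti-H2AX-d2 detection after 24 hr at room temperature; emissions 665 and 620 nm.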
Test [3] can be described thus: qHTS assay to identify small molecule agonists of H2AX - cell viability counter screen (AID 1224847; calls by dose curve; further: top concentration of the series differs between compounds; nearly all actives have a fitted effect of over 30% in size). An outline of the steps:
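Cytotoxicity counter screen in wild-type CHO-K1 cells: a 3 hr compound treatment at 37C across 15 concentrations, followed by CellTiter-Glo luminescence to gauge viable cells.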

A short description of test [4]: qHTS assay to identify small molecule agonists of the estrogen related receptor (ERR) signaling pathway from Tox21 library (AID 1224849; calls by dose curve; further: nearly all actives have a fitted effect of over 15% in size). The note with it: ERR reporter cell line, ONE-Glo luciferase, 18 h. The gist of the method: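 Agonist signal is luciferase luminescence from an ERR reporter cell line treated 18 h at 37 C with DMSO-dissolved compounds, read 30 min after ONE-Glo addition at room temperature.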

The nature of test [5]: qHTS RealTime-Glo MT Cell Viability Assay in HepG2 cells - 24 hour (AID 1224867). Further: nearly all actives have a fitted effect of over 50% in size. An outline of the steps:
(§1)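 HepG2 cells were seeded at 600 cells/well together with NanoLuc luciferase and a cell-permeant prosubstrate, preincubated 5 h at 37 C/5% CO2, then pin-dosed with compounds in DMSO. Nonlytic luminescence from viable cells was read at each time point.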

A short description of test [6]: qHTS RealTime-Glo MT Cell Viability Assay in HEK293 cells - 32 hour (AID 1224868). Further: nearly all actives have a fitted effect of over 50% in size. Further: potency means the concentration at half of the fitted maximal effect. An outline of the steps: (§2)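 HEK293 cells were seeded at 600 cells/well together with NanoLuc luciferase and cell-permeant prosubstrate, preincubated 5 h at 37 C/5% CO2, then given compound in DMSO by pintool. Luminescence from viable-cell prosubstrate reduction was read repeatedly over 40 h.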

The nature of test [7]: A CellTox Green Cytotoxicity Assay to monitor cytotoxicity in HEK293 cells - 0 hour (AID 1224869). Further: nearly all actives have a fitted effect of over 50% in size. The gist of the method: (§3)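 Cytotoxicity was tracked continuously in HEK293 cells by a DNA-binding dye excluded from viable cells. Compounds were transferred in DMSO 5 h after seeding; fluorescence was recorded at intervals up to 40 h.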
Test [8] in a line: qHTS RealTime-Glo MT Cell Viability Assay in HepG2 cells - 40 hour (AID 1224870). Further: nearly all actives have a fitted effect of over 50% in size. An outline of the steps: (§4)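 HepG2 cells mixed with RealTime-Glo MT reagents (NanoLuc plus cell-permeant prosubstrate) were seeded at 600 cells/well, incubated 5 h at 37 C/5% CO2, then pinned with compounds in DMSO; nonlytic luminescence tracked viability during 40 h treatment.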
A short description of test [9]: A CellTox Green Cytotoxicity Assay to monitor cytotoxicity in HEK293 cells - 40 hour (AID 1224871). Further: nearly all actives have a fitted effect of over 45% in size. Further: potency means the concentration at half of the fitted maximal effect. An outline of the steps:
as §3

Test [10] in a line: qHTS RealTime-Glo MT Cell Viability Assay in HEK293 cells - 16 hour (AID 1224872). Further: nearly all actives have a fitted effect of over 50% in size. Further: potency means the concentration at half of the fitted maximal effect. An outline of the steps:
as §2

The nature of test [11]: qHTS RealTime-Glo MT Cell Viability Assay in HepG2 cells - 8 hour (AID 1224873). Further: nearly all actives have a fitted effect of over 55% in size. The gist of the method: as §4
Test [12] in a line: qHTS RealTime-Glo MT Cell Viability Assay in HEK293 cells - 40 hour (AID 1224874). Further: nearly all actives have a fitted effect of over 50% in size. Further: potency means the concentration at half of the fitted maximal effect. The note with it: RealTime-Glo luminescence; max response: stronger effect = lower value. An outline of the steps: (§5)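 Nonlytic bioluminescent viability monitoring. HEK293 at 600 cells/well with reagent; 5 h settle; compound transfer by pintool; plates held at 37 C and read at set time points.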
Test [13] is described as follows: A CellTox Green Cytotoxicity Assay to monitor cytotoxicity in HEK293 cells - 24 hour (AID 1224875). Further: nearly all actives have a fitted effect of over 45% in size. The gist of the method:
as §3

A short description of test [14]: A CellTox Green Cytotoxicity Assay to monitor cytotoxicity in HepG2 cells - 16 hour (AID 1224876). Further: nearly all actives have a fitted effect of over 45% in size. Further: potency means the concentration at half of the fitted maximal effect. The gist of the method: (§6)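 Real-time, homogeneous cytotoxicity readout: dead-cell DNA staining by CellTox Green in HepG2 monolayers, fluorescence measured at timed intervals up to 40 h of continuous compound exposure.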
Test [15] can be described thus: qHTS RealTime-Glo MT Cell Viability Assay in HepG2 cells - 32 hour (AID 1224877). Further: nearly all actives have a fitted effect of over 55% in size. Further: potency means the concentration at half of the fitted maximal effect. An outline of the steps:
as §1

A short description of test [16]: A CellTox Green Cytotoxicity Assay to monitor cytotoxicity in HepG2 cells - 24 hour (AID 1224878). Further: nearly all actives have a fitted effect of over 45% in size. Further: potency means the concentration at half of the fitted maximal effect. An outline of the steps: as §6
A short description of test [17]: A CellTox Green Cytotoxicity Assay to monitor cytotoxicity in HepG2 cells - 40 hour (AID 1224879). Further: nearly all actives have a fitted effect of over 40% in size. Further: potency means the concentration at half of the fitted maximal effect. An outline of the steps: as §6
Test [18] can be described thus: qHTS RealTime-Glo MT Cell Viability Assay in HEK293 cells - 0 hour (AID 1224880). An outline of the steps: as §5
Test [19] is described as follows: qHTS assay to identify small molecule antagonists of the estrogen related receptor (ERR) signaling pathway from Tox21 library (AID 1224848). Further: nearly all actives have a fitted effect of over 50% in size. Further: potency means the concentration at half of the fitted maximal effect. The gist of the method:
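Screening used an ERR reporter line supplied by NTP, exposed for 18 h at 37 C to library compounds delivered in DMSO. Signal was luciferase luminescence developed with ONE-Glo at room temperature for 30 min.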

The nature of test [20]: qHTS assay to identify small molecule agonists of the hypoxia (HIF-1) signaling pathway (AID 1224846; active means well fitted activation curve with a large enough effect in the signal ratio in the repeat runs, not every such curve was filed as active; the % refers to the signal ratio). The gist of the method: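 Steps: seed ME-180 HRE-bla cells (2,000/well, 0.5% dialyzed FBS); incubate 5 hrs at 37C; pin-transfer compounds or DMSO; incubate 17 hrs; add LiveBLAzer B/G substrate CCF4-AM; measure reporter activation by FRET.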

Where “and” joins values, the source holds several entries; their conditions need not be identical. Identical values can stand only once. Records with an inconclusive call do not appear. The source holds several records for some structures; these can differ, active in one and inactive in another. Calls of active or inactive are those of the source. Unless noted, the call rests on the fitted dose curve; in most records, active means well fitted curve in the direction sought with a large enough effect in the repeat runs; inconclusive means weak or mixed curves; inactive means no such curve, though single readings can be large; an effect the other way counts as inactive or inconclusive.
On the % scale 0 is the no-effect control and ±100 the full control effect.

On to `O=c1n(CCCN2CCN(c3cccc(Cl)c3)CC2)nc2ccccn12`, for which the Potency entry in test [1], in test [2], in test [3], in test [5], in test [7] and in [8] was “inactive” each time. In addition, the Potency result in test [9], in test [11], in [13], in test [14], in test [15] and in [16] was “inactive” throughout. Besides, the Potency entry in test [17] and in test [18] was “inactive” throughout. For the same molecule, the activity change, positive = activation in test [4] (at 42.5 µM (top of the series)) is -14.9% (inactive); in test [4] (at 92.4 µM (top of the series)) it was -28.6% (inactive). Besides, the Potency in test [6] is 13.8 µM (active) and 9.52 µM (active); in test [10], 12.3 µM (active) and 9.52 µM (active); in test [12] it was 13.8 µM (active) and 9.52 µM (active).
For `CC(CN1c2ccccc2Sc2ccccc21)N(C)C` (stereo not given), the Potency in test [1] was 39.3 µM (active); in test [19] it was 61.8 µM (active) and 68.6 µM (active) and inactive; in test [6] it was 39.3 µM (active) and 43.6 µM (active) and 6.01 µM (active); in [9], 54.9 µM (active) and inactive; in test [10] it was 39.3 µM (active) and 30.9 µM (active); in test [12] it was 39.3 µM (active) and 43.6 µM (active) and 6.01 µM (active). In addition, the Potency result in test [14] was “inactive and 43.6 µM (active)”; in [15], “inactive and 49 µM (active)”; in test [16], 49 µM (active) and 23.9 µM (active); in [17], 55.5 µM (active) and 49 µM (active) and 23.9 µM (active). Besides, the Potency result in [2], in test [7], in test [8], in test [11] and in [18] was “inactive” throughout. Also, the activity change, positive = activation in [4] (at 42.5 µM (top of the series)) was -5.06% (inactive); in test [4] (at 92.4 µM (top of the series)), -81.8% (inactive) and -69.4% (inactive).
Consider `CC(C)=CCC/C(C)=C/C=O`, for which the Potency result in test [1], in test [2], in test [3], in [5], in [6] and in test [7] was “inactive” throughout. Also, the Potency result in test [8], in [9], in [10], in [11], in test [13] and in [14] was “inactive” in each case. In addition, the Potency entry in test [15], in [17] and in [18] was “inactive” throughout. For the same molecule, in test [20], the molecule was classed as inactive. Also, the max response in test [12] is 4.59% (inactive) and 11.5% (inactive).
For `COc1c(Cl)ccc(Cl)c1C(=O)O`, the Potency result in test [1], in test [2], in test [3], in test [5], in test [6] and in [7] was “inactive” throughout. For the same molecule, the Potency result in test [8], in test [9], in [10], in test [11], in test [13] and in [14] was “inactive” each time. The Potency result in test [15], in test [17] and in [18] was “inactive” in each case. Moreover, the call in test [20] was inactive. Further, the max response in test [12] is 2.72% (inactive) and -3.19% (inactive).
As for `CCCN(CCC)C(=O)SCC`, the Potency result in test [1], in test [2], in test [3], in [5], in test [6] and in test [7] was “inactive” in each case. Moreover, the Potency result in test [8], in test [9], in test [10], in test [11], in [13] and in test [14] was “inactive” in each case. Besides, the Potency result in [15], in [17] and in [18] was “inactive” in each case. For the same molecule, the outcome in test [20] was inactive. Further, in [12], the max response is 1.3% (inactive) and 0.597% (inactive).
Consider `Cc1ccccc1Cl`, for which the Potency result in test [1], in test [2], in test [3], in [5], in test [6] and in test [7] was “inactive” each time. Further, the Potency entry in test [8], in test [9], in test [10], in test [11], in [13] and in test [14] was “inactive” in each case. Moreover, the Potency entry in test [15], in test [16], in [17] and in [18] was “inactive” in each case. For the same molecule, in [20], the molecule was called inactive. The max response in test [12] is 1.86% (inactive).

Values taken from PubChem BioAssay (Tox21).
